PubChem BioAssay (Tox21)
Results filed as inconclusive are left out. Activity calls are given as the source filed them. Unless noted, calls come from the whole dose curve.

What was measured:
[1] = Nuclear factor erythroid 2-related factor 2/antioxidant responsive element (Nrf2/ARE) small molecule agonists: qHTS cell viability counter screen in human keratinocytes (AID 1919968; active = well fitted curve in the direction sought with a large enough effect in the repeat runs; an effect the other way counts as inactive or inconclusive; note: nearly all actives have a fitted effect of over 55% in size)
Method in brief: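 Parallel cytotoxicity read: KeratinoSens HaCaT cells, compound treatment 23 h, viability by CellTiter-Fluor fluorescence 1 h post-reagent.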

[2] = Nuclear factor erythroid 2-related factor 2/antioxidant responsive element (Nrf2/ARE) small molecule agonists: luciferase reporter gene qHTS assay in human keratinocytes (AID 1919969); note: nearly all actives have a fitted effect of over 35% in size
[3] = target: Gonadotropin-releasing hormone receptor (Homo sapiens) (UniProt P30968); assay: Human gonadotropin-releasing hormone receptor (GnRHR) small molecule agonists, calcium flux assay in GnRHR-HEK293 cells (AID 1920063); note: nearly all actives have a fitted effect of over 35% in size
Method in brief: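 Calcium flux, agonist mode, human GnRHR stably integrated in HEK293; dye 1 h at 37 C before compound; Ex/Em=480/540 kinetic read, 3 min; 15 concentrations, triplicate.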

[4] = target: KiSS-1 receptor (Homo sapiens) (UniProt Q969F8); assay: Human kisspeptin (KISS1R) small molecule agonists, calcium flux assay in KISS1R-HEK293 cells (AID 1920064; active = well fitted curve in the direction sought with a large enough effect in the repeat runs; an effect the other way counts as inactive or inconclusive)
Method in brief: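 Triplicate 15-concentration series were applied to dye-loaded human KISS1R HEK293 cells, and agonist-evoked calcium fluorescence was captured for 3 min.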

[5] = G protein-coupled receptor (GPCR) small molecule agonists, calcium flux assay: HEK293 wild type cell line counter screen (AID 1920065)
Method in brief: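 Non-specific calcium responders were flagged by adding DMSO-dissolved compounds to dye-loaded cells and reading 480/540 nm fluorescence each second for 3 min; ATP served as positive control.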

[6] = p53 small molecule agonists, cell-based qHTS assay with human liver microsomes (AID 1963577);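 note: p53 response element beta-lactamase reporter cells with liver microsomes plus NADPH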
Method in brief: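 16 h, 37 C exposure of p53RE-bla cells to compounds with human liver microsomes and NADPH (0.5 mg/mL final each); detection via LiveBLAzer mixture, 2 h dark at room temperature.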

[7] = p53 small molecule agonists, cell-based qHTS assay with rat liver microsomes (AID 1963578)
Method in brief: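 With rat liver microsomes and NADPH present (0.5 mg/mL final each), p53RE-bla cells are treated with compound for 16 h at 37 C. LiveBLAzer detection mixture is then applied for 2 h at room temperature in the dark.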

[8] = p53 small molecule agonists, cell-based qHTS assay with human liver microsomes: qHTS cell viability counter screen (AID 1963579); note: nearly all actives have a fitted effect of over 45% in size
Method in brief: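 In this multiplexed counter screen, the reporter plates were subsequently treated with CellTiter-Glo so that cell viability, reflected by luminescence, could be recorded for p53RE-bla cells dosed 16 h with compounds under microsomal activation (HLM and NADPH).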

[9] = p53 small molecule agonists, cell-based qHTS assay with rat liver microsomes: qHTS cell viability counter screen (AID 1963580); note: nearly all actives have a fitted effect of over 45% in size
Method in brief: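 Cytotoxicity counter screen: intracellular ATP measured by CellTiter-Glo luminescence in the same wells as the beta-lactamase reporter read, on HCT-116 p53RE-bla cells exposed 16 h at 37 C to compounds with rat liver microsomes and NADPH, each 0.5 mg/mL final.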

[10] = p53 small molecule agonists, cell-based qHTS assay: qHTS cell viability counter screen (AID 1963581); note: nearly all actives have a fitted effect of over 45% in size
Method in brief: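 Multiplexed with the reporter read, a CellTiter-Glo step (30 min, room temperature) gauges ATP-based viability of HCT-116 p53RE-bla cells after 16 h compound incubation at 37 C.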

[11] = p53 small molecule agonists, cell-based qHTS assay (AID 1963582; active = well fitted activation curve with a large enough effect in the signal ratio in the repeat runs, not every such curve was filed as active; the % refers to the signal ratio)
Method in brief: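 Beta-lactamase reporter cells (p53RE-bla) treated with compounds for 16 h at 37 C; FRET substrate, 2 h, room temperature; fluorescence intensity.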

[12] = target: 5-hydroxytryptamine receptor 2A (Homo sapiens) (UniProt P28223); assay: 5-hydroxytryptamine receptor 2A (HTR2A) small molecule antagonists, cell-based qHTS assay (AID 1963586); note: nearly all actives have a fitted effect of over 45% in size
Method in brief: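 CHO cells stably expressing human HTR2A were plated for 18 h at 37 C, then loaded with calcium dye for 1 h. Compounds were preincubated 5 min at room temperature before DOI (4 nM solution) was added. Kinetic fluorescence was read for 3 min.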

[13] = target: 5-hydroxytryptamine receptor 2A (Homo sapiens) (UniProt P28223); assay: 5-hydroxytryptamine receptor 2A (HTR2A) small molecule agonists, cell-based qHTS assay (AID 1963587); note: nearly all actives have a fitted effect of over 30% in size
Method in brief: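 CHO cells stably expressing human HTR2A, plated 18 h, loaded with calcium dye 1 h at 37 C. Agonist mode: compounds added and intracellular calcium fluorescence recorded kinetically for 2 min at 1 sec intervals.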

[14] = cAMP Responsive Elements (CRE) small molecule agonists, cell-based qHTS assay (AID 1963590)
Method in brief: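 Quantitative HTS for CRE agonists: HEK 293T CRE-bla cells, overnight plating, 3 h compound incubation at 37 C/5% CO2, then 2 h room-temperature LiveBLAzer B/G FRET substrate loading.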

[15] = cAMP Responsive Elements (CRE) small molecule antagonists, cell-based qHTS assay (AID 1963591; active = well fitted inhibition curve with a large enough effect in the signal ratio in the repeat runs, not every such curve was filed as active; the % refers to the signal ratio)
Method in brief: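 Fluorescence intensity from cleaved LiveBLAzer B/G substrate (2 h, room temperature) quantified CRE-bla activity in HEK 293T cells exposed 3 h to compound with 0.25 uM final NKH477.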

[16] = target: Beta-2 adrenergic receptor (Homo sapiens) (UniProt P07550); assay: Adrenergic beta2 receptor (ADRB2) small molecule antagonists, cell-based qHTS assay (AID 1963592); note: series mostly up to about 92 µM; nearly all actives have a fitted effect of over 50% in size
Method in brief: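 Assay format: CHO-ADRB2 cells, 18-20hr seeding at 37C/5% CO2, then compound plus 1nM isoproterenol agonist mix for 0.5hr RT. Homogeneous time-resolved fluorescence cAMP detection after 1hr, expressed as 665/615 nm ratio.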

[17] = target: D(2) dopamine receptor (Homo sapiens) (UniProt P14416); assay: Dopamine D2 receptor (DRD2) small molecule agonists, cell-based qHTS assay (AID 1963594); note: nearly all actives have a fitted effect of over 35% in size
Method in brief: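 HEK293 cells stably expressing human DRD2, pre-treated with PDE inhibitor Ro20-1724 (0.1 mM final) and compound 10 min at room temperature, then stimulated with NKH477 (200nM […]) for 30 min. cAMP read by HTRF (665/620 nm).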

[18] = target: D(2) dopamine receptor (Homo sapiens) (UniProt P14416); assay: Dopamine D2 receptor (DRD2) small molecule antagonists, cell-based qHTS assay (AID 1963595; active = well fitted inhibition curve with a large enough effect in the signal ratio in the repeat runs, with a control signal flat; the % refers to the signal ratio)
Method in brief: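 Antagonist mode in DRD2-HEK293 cells: after compound addition with 0.1 mM Ro20-1724, cells received quinpirole (12 nM) and NKH477 (200 nM) for 30 min at room temperature; HTRF cAMP read after 1 h detection.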

[19] = target: Muscarinic acetylcholine receptor M1 (Homo sapiens) (UniProt P11229); assay: Cholinergic receptor muscarinic 1 (CHRM1) small molecule agonists, cell-based qHTS assay (AID 1963589); note: nearly all actives have a fitted effect of over 35% in size
Method in brief: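 qHTS, 15-point titration, 3 independent runs: compounds pin-transferred onto dye-loaded CHRM1-CHO cells (human M1), calcium fluorescence followed every second to detect agonism.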
% is set by controls: 0 for no effect and ±100 for the full control effect.

Gonadotropin-releasing hormone receptor (Homo sapiens), sequence (P30968 whole entry, looked up): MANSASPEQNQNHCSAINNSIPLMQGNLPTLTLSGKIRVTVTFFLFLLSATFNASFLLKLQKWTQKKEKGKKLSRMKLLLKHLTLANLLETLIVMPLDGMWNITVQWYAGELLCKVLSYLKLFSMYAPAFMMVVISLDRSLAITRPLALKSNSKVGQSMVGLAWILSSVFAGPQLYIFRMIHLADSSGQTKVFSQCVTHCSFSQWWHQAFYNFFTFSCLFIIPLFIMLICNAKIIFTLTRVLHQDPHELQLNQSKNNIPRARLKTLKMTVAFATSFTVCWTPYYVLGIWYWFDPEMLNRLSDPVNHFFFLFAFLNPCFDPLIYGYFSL
Beta-2 adrenergic receptor (Homo sapiens), sequence (P07550 whole entry, looked up): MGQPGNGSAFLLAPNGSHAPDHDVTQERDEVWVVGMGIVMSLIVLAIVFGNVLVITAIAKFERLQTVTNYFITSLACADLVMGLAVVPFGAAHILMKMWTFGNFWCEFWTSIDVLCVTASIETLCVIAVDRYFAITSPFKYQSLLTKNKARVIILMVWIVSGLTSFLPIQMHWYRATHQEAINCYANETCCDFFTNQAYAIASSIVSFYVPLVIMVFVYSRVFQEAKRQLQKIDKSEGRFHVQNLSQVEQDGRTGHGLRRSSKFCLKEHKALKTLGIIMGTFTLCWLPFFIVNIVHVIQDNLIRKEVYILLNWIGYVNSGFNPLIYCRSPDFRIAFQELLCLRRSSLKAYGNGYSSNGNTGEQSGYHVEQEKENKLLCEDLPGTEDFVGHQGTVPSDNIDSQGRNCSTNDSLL
KiSS-1 receptor (Homo sapiens), sequence (Q969F8 whole entry, looked up): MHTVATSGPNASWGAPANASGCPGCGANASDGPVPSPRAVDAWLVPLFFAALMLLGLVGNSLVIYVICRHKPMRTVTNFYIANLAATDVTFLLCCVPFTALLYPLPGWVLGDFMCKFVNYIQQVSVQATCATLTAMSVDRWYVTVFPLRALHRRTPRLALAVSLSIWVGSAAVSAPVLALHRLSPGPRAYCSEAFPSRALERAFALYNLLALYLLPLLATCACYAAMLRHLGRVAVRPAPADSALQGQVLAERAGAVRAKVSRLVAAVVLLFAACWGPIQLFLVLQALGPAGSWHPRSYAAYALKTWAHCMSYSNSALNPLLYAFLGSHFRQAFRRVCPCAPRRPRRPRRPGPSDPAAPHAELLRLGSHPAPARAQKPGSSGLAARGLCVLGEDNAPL
D(2) dopamine receptor (Homo sapiens), sequence (P14416 whole entry, looked up): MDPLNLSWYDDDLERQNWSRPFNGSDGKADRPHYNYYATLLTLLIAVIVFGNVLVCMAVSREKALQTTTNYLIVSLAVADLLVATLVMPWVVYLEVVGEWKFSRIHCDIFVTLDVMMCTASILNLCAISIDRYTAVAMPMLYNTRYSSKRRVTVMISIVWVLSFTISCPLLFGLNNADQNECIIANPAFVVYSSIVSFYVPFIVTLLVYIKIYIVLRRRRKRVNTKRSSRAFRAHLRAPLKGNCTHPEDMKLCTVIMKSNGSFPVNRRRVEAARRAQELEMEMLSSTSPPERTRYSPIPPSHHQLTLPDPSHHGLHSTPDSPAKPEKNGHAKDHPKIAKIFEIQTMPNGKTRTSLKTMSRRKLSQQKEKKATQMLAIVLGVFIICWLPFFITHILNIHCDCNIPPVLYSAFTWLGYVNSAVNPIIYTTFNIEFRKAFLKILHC
Muscarinic acetylcholine receptor M1 (Homo sapiens), sequence (P11229 whole entry, looked up): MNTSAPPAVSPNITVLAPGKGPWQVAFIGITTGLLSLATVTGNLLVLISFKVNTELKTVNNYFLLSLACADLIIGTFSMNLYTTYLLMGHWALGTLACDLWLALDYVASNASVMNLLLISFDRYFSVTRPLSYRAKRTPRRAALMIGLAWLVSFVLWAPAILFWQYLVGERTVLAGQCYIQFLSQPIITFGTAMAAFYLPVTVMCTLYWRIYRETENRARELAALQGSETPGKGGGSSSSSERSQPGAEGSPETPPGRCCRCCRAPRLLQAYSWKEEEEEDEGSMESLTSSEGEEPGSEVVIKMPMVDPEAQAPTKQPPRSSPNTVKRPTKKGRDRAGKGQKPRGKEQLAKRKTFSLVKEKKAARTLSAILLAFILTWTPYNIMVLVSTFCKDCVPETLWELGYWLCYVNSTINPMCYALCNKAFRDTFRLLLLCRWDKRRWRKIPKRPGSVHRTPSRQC
5-hydroxytryptamine receptor 2A (Homo sapiens), sequence (P28223 whole entry, looked up): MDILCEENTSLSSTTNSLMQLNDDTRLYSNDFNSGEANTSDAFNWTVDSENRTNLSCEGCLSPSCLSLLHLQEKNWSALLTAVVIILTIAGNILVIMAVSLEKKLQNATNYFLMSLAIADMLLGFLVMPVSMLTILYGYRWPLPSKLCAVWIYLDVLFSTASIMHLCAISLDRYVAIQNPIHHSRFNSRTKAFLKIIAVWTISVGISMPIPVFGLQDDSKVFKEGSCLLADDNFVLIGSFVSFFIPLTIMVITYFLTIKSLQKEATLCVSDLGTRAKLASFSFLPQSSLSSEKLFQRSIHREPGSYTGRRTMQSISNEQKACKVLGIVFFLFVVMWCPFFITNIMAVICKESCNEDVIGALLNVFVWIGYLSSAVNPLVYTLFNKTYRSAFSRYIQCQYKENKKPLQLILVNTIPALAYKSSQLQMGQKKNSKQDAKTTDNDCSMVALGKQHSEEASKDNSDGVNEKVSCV

CN1CCN(CC(=O)N2c3ccccc3C(=O)Nc3cccnc32)CC1
inactive: activity change, negative = cytotoxicity [1] 0.0434% [at 8.39 µM] | activity, positive = activation [2] -1.98% [at 8.39 µM] | activity change [3] -0.376% [at 5.22 µM, stronger effect = higher value] | activation [4] 7.1% [at 6.97 µM] | activation [5] -0.198% [at 5.23 µM] | activation [6] 8.34% [at 5.99 µM] | activation [7] 0.0177% [at 5.99 µM] | activity change, negative = cytotoxicity [8] 5.54% [at 5.99 µM] | activity change, negative = cytotoxicity [9] 1.67% [at 5.99 µM] | activity change, negative = cytotoxicity [10] 22.9% [at 5.99 µM] | activation [11] -1.98% [at 5.99 µM] | activity, negative = inhibition [12] 57.8% [at 5.62 µM] | activation [13] 0.502% [at 7.02 µM] | activation [14] -0.47% [at 8.39 µM] | activity change, negative = inhibition [15] -9.03% [at 8.39 µM] | activity change, negative = inhibition [16] -1.73% [at 8.39 µM] | activation [17] -0.938% [at 8.39 µM] | activity change, negative = inhibition [18] 3.87% [at 8.38 µM]

NCc1ccco1
inactive: Potency [1] | Potency [2] | Potency [3] | outcome [4] | outcome [5] | Potency [6] | Potency [7] | Potency [8] | Potency [9] | Potency [10] | Potency [11] | Potency [12] | Potency [13] | Potency [15] | Potency [16] | Potency [18]

O=C(O)Cc1c(Cl)ccc(Cl)c1Cl
inactive: Potency [1] | Potency [2] | Potency [3] | outcome [4] | outcome [5] | Potency [6] | Potency [7] | Potency [8] | Potency [9] | Potency [10] | Potency [11] | Potency [12] | Potency [13] | Potency [19] | Potency [16] | Potency [17] | Potency [18]

CO[Si](CCC1CCC2OC2C1)(OC)OC (centres undefined)
inactive: Potency [1] | Potency [2] | Potency [3] | outcome [4] | outcome [5] | Potency [6] | Potency [7] | Potency [8] | Potency [9] | Potency [10] | Potency [11] | Potency [12] | Potency [13] | Potency [14] | Potency [15] | Potency [16] | Potency [17] | Potency [18]

C[N+]1(CC2COC(c3ccccc3)(c3ccccc3)O2)CCCCC1 (centres undefined)
inactive: activity change, negative = cytotoxicity [1] -0.244% [at 19 µM] | activity, positive = activation [2] -7.02% [at 19 µM] | activity change [3] -0.634% [at 11.8 µM, stronger effect = higher value] | activation [4] -1.44% [at 15.8 µM] | activation [5] 0.724% [at 11.8 µM] | activation [6] 0.35% [at 13.5 µM] | activation [7] -0.64% [at 13.6 µM] | activity change, negative = cytotoxicity [8] -12% [at 13.5 µM] | activity change, negative = cytotoxicity [9] 4.65% [at 13.5 µM] | activity change, negative = cytotoxicity [10] -20.9% [at 13.5 µM] | activation [11] 0.97% [at 13.5 µM] | activity, negative = inhibition [12] -7.46% [at 12.7 µM] | activation [13] -9.9% [at 15.9 µM] | activation [19] 10.6% [at 15.8 µM] | activation [14] -0.37% [at 19 µM] | activity change, negative = inhibition [15] 1.85% [at 18.9 µM] | activity change, negative = inhibition [16] -7.43% [at 19 µM] | activation [17] -6.08% [at 19 µM] | activity change, negative = inhibition [18] 7.28% [at 18.9 µM]

O=C(O)CCSCCC(=O)O
inactive: Potency [1] | Potency [2] | Potency [3] | outcome [4] | outcome [5] | Potency [6] | Potency [7] | Potency [8] | Potency [9] | Potency [10] | Potency [11] | Potency [12] | Potency [13] | Potency [19] | Potency [14] | Potency [15] | Potency [17] | Potency [18]

CCN1CN(CC)CN(CC)C1
inactive: Potency [1] | Potency [2] | Potency [3] | outcome [4] | outcome [5] | Potency [6] | Potency [7] | Potency [8] | Potency [9] | Potency [10] | Potency [11] | Potency [12] | Potency [13] | Potency [19] | Potency [14] | Potency [16] | Potency [17] | Potency [18]
